In PubChem BioAssay (EPA / NIEHS):
Inconclusive results are not listed. Activity calls are given as the source filed them. The calls were made as follows, unless noted: active = hit-call score of the fitted dose curve at least 0.9, where 1 is the maximum; inactive = score below 0.9.

Assays:
[1] = ATG_DR4_LXR_CIS: Attagene CIS-FACTORIAL HepG2 Assay for human Liver X Receptor (LXR), DR4 submotif (AID 2282929); settings: HepG2 Attagene DR4 cis-reporter, mRNA transcription; actives raise or lower the signal
In short: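 The endpoint is DR4-element-driven reporter transcripts after 24 h chemical exposure of transfected HepG2 cells. These were measured via RT-PCR and capillary electrophoresis, and gain or loss of signal was fitted relative to DMSO controls.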

[2] = target: Transcription factor E2F1 (Homo sapiens) (UniProt Q01094); experiment: ATG_E2F_CIS: Attagene CIS-FACTORIAL HepG2 Assay for human E2F Transcription Factor 1 (AID 2282935); settings: HepG2 Attagene cis-reporter, E2F reporter RNA transcripts; actives raise or lower the signal
In short: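 First, HepG2 cells were transfected with reporter transcription units. Next, they were dosed for 24 h. Then RNA was isolated, converted to cDNA, PCR-amplified, FAM-labeled, HpaI-digested and analyzed by capillary electrophoresis.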

[3] = ATG_GLI_CIS: Attagene CIS-FACTORIAL HepG2 Assay for human Zinc Finger Protein GLI1 (AID 2282945); settings: HepG2, Attagene cis-factorial reporter mRNA, GLI element; actives raise or lower the signal
In short: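 HepG2 cells transiently transfected with cis-promoter multiplexed reporter units report endogenous transcription factor activity. After 24 h chemical exposure, reporter mRNA was quantified by RT-PCR, 6-FAM labelling, HpaI digestion and capillary electrophoresis, with bidirectional fitting against DMSO.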

[4] = ATG_GRE_CIS: Attagene CIS-FACTORIAL HepG2 Assay for human Glucocorticoid Response Elements (GRE) (AID 2282947); settings: HepG2 GRE cis-reporter, Attagene multiplex mRNA; actives raise or lower the signal
In short: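 Cells (HepG2) bearing transfected cis-promoter reporter transcription units were treated with chemical for 24 hours. Reporter mRNA was measured via RT-PCR with capillary electrophoresis, and activity was fitted in both directions relative to DMSO.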

[5] = target: Hypoxia-inducible factor 1-alpha (Homo sapiens) (UniProt Q16665); experiment: ATG_HIF1a_CIS: Attagene CIS-FACTORIAL HepG2 Assay for human Hypoxia Inducible Factor 1 (HIF1A) (AID 2282951); settings: HepG2 Attagene cis-factorial HIF1a reporter transcription; actives raise or lower the signal
In short: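 Activity is fitted in both directions relative to DMSO. Reporter transcripts are read by RT-PCR, fluorescent primer extension and capillary electrophoresis after 24 h chemical treatment. The cells are HepG2 carrying transiently transfected cis-element-driven reporter units responding to endogenous factors.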

[6] = target: Hepatocyte nuclear factor 6 (Homo sapiens) (UniProt Q9UBC0); experiment: ATG_HNF6_CIS: Attagene CIS-FACTORIAL HepG2 Assay for human Hepatocyte Nuclear Factor 6 (HNF6) (AID 2282952); settings: HepG2 Attagene cis-factorial HNF6 reporter transcription; actives raise or lower the signal
In short: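 Using cis-element reporters in HepG2 liver cells, the assay tracks endogenous factor-driven transcription 24 h post-dosing. Signal comes from 6-FAM-labelled, HpaI-digested RT-PCR fragments, with gain or loss scored against DMSO.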

[7] = target: Heat shock factor protein 1 (Homo sapiens) (UniProt Q00613); experiment: ATG_HSE_CIS: Attagene CIS-FACTORIAL HepG2 Assay for human Heat Shock Transcription Factor 1 (HSE) (AID 2282953); settings: HepG2 HSE cis-reporter, Attagene RNA transcription; actives raise or lower the signal
In short: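 Endogenous transcription factor activity in transiently transfected HepG2, read as reporter mRNA by RT-PCR with fluorescent capillary electrophoresis after 24 h. Gain or loss of signal fitted versus DMSO baseline.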

[8] = ATG_TA_CIS: Attagene CIS-FACTORIAL HepG2 Assay for human TA Basal Promoter (AID 2282964); settings: HepG2 Attagene CIS-factorial TA basal promoter reporter; actives raise or lower the signal
In short: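 Background-control readout: TA basal promoter reporter mRNA, fitted in both directions relative to DMSO. Measured by RT-PCR and capillary electrophoresis 24 hours after treating HepG2 human liver cells transiently carrying multiplexed cis-regulated reporter constructs.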

[9] = ATG_TCF_b_cat_CIS: Attagene CIS-FACTORIAL HepG2 Assay for human T-Cell-Factor with beta-catenin (TCF/b-cat) (AID 2282965); settings: HepG2 TCF/beta-catenin cis-reporter transcription, actives raise or lower the signal
In short: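 HepG2 cells transiently transfected with multiple cis-promoter-regulated reporter transcription units, so endogenous transcription factor activity is measured. Reporter mRNA read 24 hours after dosing by RT-PCR, fluorescent labelling and capillary electrophoresis; bidirectional fitting against DMSO.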

[10] = ATG_TGFb_CIS: Attagene CIS-FACTORIAL HepG2 Assay for human Transforming Growth Factor (TGF) (AID 2282967); settings: HepG2 Attagene CIS TGFb reporter, mRNA transcription; actives raise or lower the signal
In short: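 Endogenous TGFB1-linked transcription factor activity read as reporter mRNA via RT-PCR and capillary electrophoresis, 24 h after dosing transiently transfected HepG2 cells. Gain or loss of signal fitted relative to DMSO.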

[11] = target: Transcriptional activator Myb (Homo sapiens) (UniProt P10242); experiment: ATG_Myb_CIS: Attagene CIS-FACTORIAL HepG2 Assay for human Myeloblastosis (Myb) Proto-Oncogene Transcription Factor (AID 2282986); settings: HepG2 Attagene CIS-FACTORIAL Myb reporter transcription; actives raise or lower the signal
In short: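 Reporter mRNA is quantified by RT-PCR and capillary electrophoresis 24 h after dosing HepG2 cells transfected with cis-regulated reporter units, which track endogenous transcription factor activity. Gain and loss of signal are fitted versus DMSO baseline.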

[12] = target: Nuclear respiratory factor 1 (Homo sapiens) (UniProt Q16656); experiment: ATG_NRF1_CIS: Attagene CIS-FACTORIAL HepG2 Assay for human Nuclear Respiratory Factor 1 (NRF1) Orphan Gene (AID 2282987); settings: HepG2 NRF1 cis-element reporter, Attagene multiplex; actives raise or lower the signal
In short: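 Endogenous NRF1-driven reporter transcription in transfected HepG2 cells after 24 h treatment. Readout: RT-PCR products, 6-FAM labelled and resolved by capillary electrophoresis; changes fitted both directions relative to DMSO.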

[13] = ATG_NFI_CIS: Attagene CIS-FACTORIAL HepG2 Assay for human Nuclear Factor I (NFI) (AID 2282989); settings: HepG2 cis-regulatory reporter, NFI response element transcription; actives raise or lower the signal
In short: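 Reporter transcripts were measured by RT-PCR with fluorescent primer extension and capillary electrophoresis 24 h post-treatment. HepG2 cells carried transiently transfected cis-regulated reporter constructs reporting endogenous factor activity; gain or loss fitted against DMSO baseline.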

[14] = ATG_NRF2_ARE_CIS: Attagene CIS-FACTORIAL HepG2 Assay for human Nuclear Factor Erythroid 2 Related Factor 2 (NFR2) response to Antioxidant Response Elements (ARE) (AID 2282992); settings: HepG2 Attagene ARE/NRF2 reporter, transcription factor activity; actives raise or lower the signal;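 as to AC50: reporter mRNA level measured by RT-PCR and capillary electrophoresis fluorescence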
In short: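 Endogenous transcription factor activity in human liver HepG2 cells is tracked via a cis-element-driven reporter within a multiplexed set. mRNA induction is read by RT-PCR and capillary electrophoresis after 24 h, with DMSO as baseline.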

[15] = ATG_Oct_MLP_CIS: Attagene CIS-FACTORIAL HepG2 Assay for human Octamer-Binding Transcription Factor (Oct) (AID 2282993); settings: HepG2 Attagene cis-factorial Oct reporter, mRNA; actives raise or lower the signal
In short: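 Readout is reporter transcript level from RT-PCR with fluorescent primer extension and capillary electrophoresis, fitted in both directions against DMSO. Transfected HepG2 reporter units report endogenous factor activity after 24 h dosing.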

[16] = target: Cellular tumor antigen p53 (Homo sapiens) (UniProt P04637); experiment: ATG_p53_CIS: Attagene CIS-FACTORIAL HepG2 Assay for human p53 Transcription Factor (AID 2282994); settings: HepG2 p53 cis-element reporter, Attagene mRNA; actives raise or lower the signal
In short: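 Steps: transfect HepG2 with multiplexed cis reporter constructs; dose chemicals 24 h; extract RNA, reverse-transcribe, PCR-amplify reporter sequences; FAM-label, HpaI-digest, resolve fragments by CE. Activity fitted both directions relative to DMSO.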

[17] = ATG_XTT_Cytotoxicity: Cytotoxicity Assessment in the Attagene TRANS-FACTORIAL HepG2 Assay (AID 2283584; active = hit-call score of the fitted dose curve at least 0.9, where 1 is the maximum;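 as to AC50: cells exposed to compound for 24 h before reading; active means loss of viability signal versus DMSO baseline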)
In short: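 Cells: human HepG2, transiently transfected with MRTU reporter constructs. Exposure 24 h. Readout: XTT, cell number. Baseline/neg ctrl DMSO; loss-of-signal scored.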

[18] = ATG_CRE_CIS: Attagene CIS-FACTORIAL HepG2 Assay for human cAMP Responsive Element (CRE) binding protein 3 (AID 2282926); settings: HepG2 CRE cis-reporter, Attagene multiplexed mRNA; actives raise or lower the signal
In short: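 Assay format: transient reporter transfection of HepG2, 24 h treatment, total RNA isolation with DNase I step. Reporter abundance read by fluorescence after PCR and capillary separation; DMSO-normalised gain or loss fitting.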

[19] = target: Myc proto-oncogene protein (Homo sapiens) (UniProt P01106); experiment: ATG_Myc_CIS: Attagene CIS-FACTORIAL HepG2 Assay for human Myelocytomatosis (Myc) Proto-Oncogene Transcription Factor (AID 2282990); settings: HepG2, Attagene cis-reporter transcription factor activity; actives raise or lower the signal
In short: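 HepG2 cells transiently transfected with multiple cis-promoter-driven reporter transcription units, so endogenous TF activity is read. After 24 h compound exposure, reporter mRNA was quantified by RT-PCR, 6-FAM labelling, HpaI digestion and capillary electrophoresis; bidirectional fit versus DMSO.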

[20] = target: Nuclear receptor subfamily 1 group I member 2 (Homo sapiens) (UniProt O75469); experiment: ATG_PXR_TRANS: Attagene TRANS-FACTORIAL HepG2 Assay for human Pregnane X Receptor (PXR) (AID 2283008; active = hit-call score of the fitted dose curve at least 0.9, where 1 is the maximum)
In short: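 HepG2 transfected (FuGene 6) with GAL4-UAS reporter units + PXR-Gal4 chimera; dosed 24 h. Total RNA → oligo(dT) RT → PCR → 6-FAM primer extension → HpaI cut → CE. Gain-of-signal vs DMSO.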

Measured: AC50

Nuclear receptor subfamily 1 group I member 2 (Homo sapiens), sequence (O75469 whole entry, looked up, the tested form may be a part): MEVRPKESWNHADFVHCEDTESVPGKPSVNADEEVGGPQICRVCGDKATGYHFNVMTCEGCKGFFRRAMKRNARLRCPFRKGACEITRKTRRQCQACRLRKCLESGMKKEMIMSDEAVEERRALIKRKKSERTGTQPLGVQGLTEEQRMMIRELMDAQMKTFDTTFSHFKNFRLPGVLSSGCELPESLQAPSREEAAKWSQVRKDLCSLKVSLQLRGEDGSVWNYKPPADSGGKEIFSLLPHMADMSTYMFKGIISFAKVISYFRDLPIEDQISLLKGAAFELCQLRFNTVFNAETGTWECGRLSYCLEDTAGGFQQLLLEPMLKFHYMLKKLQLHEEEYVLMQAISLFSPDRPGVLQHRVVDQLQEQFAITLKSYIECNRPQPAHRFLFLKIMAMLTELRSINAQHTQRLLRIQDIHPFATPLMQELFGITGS
Hypoxia-inducible factor 1-alpha (Homo sapiens), sequence (Q16665 whole entry, looked up): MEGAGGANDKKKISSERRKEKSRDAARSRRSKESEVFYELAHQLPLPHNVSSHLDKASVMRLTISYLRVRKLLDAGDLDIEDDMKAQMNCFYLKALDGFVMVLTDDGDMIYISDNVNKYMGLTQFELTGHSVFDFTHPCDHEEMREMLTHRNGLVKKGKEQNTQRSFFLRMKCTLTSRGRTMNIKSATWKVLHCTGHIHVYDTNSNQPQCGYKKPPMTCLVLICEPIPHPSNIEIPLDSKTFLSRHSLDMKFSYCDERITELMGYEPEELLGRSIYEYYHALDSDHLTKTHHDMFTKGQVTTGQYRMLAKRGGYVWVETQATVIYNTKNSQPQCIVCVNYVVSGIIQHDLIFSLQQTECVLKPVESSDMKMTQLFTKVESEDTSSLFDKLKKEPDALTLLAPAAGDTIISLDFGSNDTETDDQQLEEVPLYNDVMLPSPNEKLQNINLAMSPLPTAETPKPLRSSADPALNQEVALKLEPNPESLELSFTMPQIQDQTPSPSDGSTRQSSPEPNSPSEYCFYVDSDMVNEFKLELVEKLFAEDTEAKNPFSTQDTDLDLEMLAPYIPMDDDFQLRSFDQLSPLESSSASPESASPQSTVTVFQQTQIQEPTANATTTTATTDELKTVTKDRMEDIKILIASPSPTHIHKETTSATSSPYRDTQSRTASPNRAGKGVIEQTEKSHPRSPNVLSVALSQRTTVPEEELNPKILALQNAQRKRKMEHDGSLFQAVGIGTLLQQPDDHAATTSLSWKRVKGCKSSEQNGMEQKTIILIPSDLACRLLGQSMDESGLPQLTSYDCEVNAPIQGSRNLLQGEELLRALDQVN
Nuclear respiratory factor 1 (Homo sapiens), sequence (Q16656 whole entry, looked up): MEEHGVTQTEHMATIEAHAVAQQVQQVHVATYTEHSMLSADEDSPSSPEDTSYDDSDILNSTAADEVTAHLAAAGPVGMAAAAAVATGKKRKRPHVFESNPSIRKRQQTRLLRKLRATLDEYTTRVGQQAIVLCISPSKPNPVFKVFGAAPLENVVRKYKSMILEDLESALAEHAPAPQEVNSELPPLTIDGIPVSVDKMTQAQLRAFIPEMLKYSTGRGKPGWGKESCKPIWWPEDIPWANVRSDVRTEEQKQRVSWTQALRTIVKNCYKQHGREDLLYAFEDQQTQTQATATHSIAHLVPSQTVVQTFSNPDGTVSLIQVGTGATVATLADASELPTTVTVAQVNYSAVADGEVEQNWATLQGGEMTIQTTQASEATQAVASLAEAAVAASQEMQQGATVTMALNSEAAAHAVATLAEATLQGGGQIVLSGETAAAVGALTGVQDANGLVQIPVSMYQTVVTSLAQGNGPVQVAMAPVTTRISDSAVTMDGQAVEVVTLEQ
Cellular tumor antigen p53 (Homo sapiens), sequence (P04637 whole entry, looked up, the tested form may be a part): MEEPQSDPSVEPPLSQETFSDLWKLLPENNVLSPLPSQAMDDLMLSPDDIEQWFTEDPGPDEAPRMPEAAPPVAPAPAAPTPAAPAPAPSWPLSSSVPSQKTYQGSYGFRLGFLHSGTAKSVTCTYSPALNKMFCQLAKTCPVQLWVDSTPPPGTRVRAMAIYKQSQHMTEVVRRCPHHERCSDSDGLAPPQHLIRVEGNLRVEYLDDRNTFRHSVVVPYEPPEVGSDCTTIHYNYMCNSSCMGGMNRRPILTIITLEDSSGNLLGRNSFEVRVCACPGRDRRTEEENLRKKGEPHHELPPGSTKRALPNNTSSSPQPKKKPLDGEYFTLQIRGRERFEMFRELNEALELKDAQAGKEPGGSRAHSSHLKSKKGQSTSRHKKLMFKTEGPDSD
Myc proto-oncogene protein (Homo sapiens), sequence (P01106 whole entry, looked up): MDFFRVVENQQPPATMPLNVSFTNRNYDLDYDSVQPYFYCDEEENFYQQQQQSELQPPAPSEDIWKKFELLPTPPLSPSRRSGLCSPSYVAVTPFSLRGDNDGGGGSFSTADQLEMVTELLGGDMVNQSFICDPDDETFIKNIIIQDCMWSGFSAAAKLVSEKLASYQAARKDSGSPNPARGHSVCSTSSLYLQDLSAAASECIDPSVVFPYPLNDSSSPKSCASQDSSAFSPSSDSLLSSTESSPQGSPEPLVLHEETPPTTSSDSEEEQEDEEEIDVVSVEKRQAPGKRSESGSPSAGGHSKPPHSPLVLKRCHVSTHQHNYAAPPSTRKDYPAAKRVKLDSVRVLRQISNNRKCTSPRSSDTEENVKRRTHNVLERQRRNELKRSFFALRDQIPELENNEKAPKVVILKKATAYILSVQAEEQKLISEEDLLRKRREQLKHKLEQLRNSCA
Transcription factor E2F1 (Homo sapiens), sequence (Q01094 whole entry, looked up): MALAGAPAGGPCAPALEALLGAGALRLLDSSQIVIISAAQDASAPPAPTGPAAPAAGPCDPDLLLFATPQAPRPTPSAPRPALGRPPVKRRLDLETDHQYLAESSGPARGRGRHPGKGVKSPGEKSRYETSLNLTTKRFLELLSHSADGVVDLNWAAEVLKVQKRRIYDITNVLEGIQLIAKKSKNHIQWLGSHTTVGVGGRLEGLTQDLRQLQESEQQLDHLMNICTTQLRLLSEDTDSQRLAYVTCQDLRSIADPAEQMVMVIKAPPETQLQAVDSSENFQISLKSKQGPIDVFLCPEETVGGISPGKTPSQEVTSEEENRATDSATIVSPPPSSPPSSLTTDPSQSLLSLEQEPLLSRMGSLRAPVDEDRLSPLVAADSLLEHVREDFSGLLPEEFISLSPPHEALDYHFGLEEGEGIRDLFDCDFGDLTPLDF
Heat shock factor protein 1 (Homo sapiens), sequence (Q00613 whole entry, looked up): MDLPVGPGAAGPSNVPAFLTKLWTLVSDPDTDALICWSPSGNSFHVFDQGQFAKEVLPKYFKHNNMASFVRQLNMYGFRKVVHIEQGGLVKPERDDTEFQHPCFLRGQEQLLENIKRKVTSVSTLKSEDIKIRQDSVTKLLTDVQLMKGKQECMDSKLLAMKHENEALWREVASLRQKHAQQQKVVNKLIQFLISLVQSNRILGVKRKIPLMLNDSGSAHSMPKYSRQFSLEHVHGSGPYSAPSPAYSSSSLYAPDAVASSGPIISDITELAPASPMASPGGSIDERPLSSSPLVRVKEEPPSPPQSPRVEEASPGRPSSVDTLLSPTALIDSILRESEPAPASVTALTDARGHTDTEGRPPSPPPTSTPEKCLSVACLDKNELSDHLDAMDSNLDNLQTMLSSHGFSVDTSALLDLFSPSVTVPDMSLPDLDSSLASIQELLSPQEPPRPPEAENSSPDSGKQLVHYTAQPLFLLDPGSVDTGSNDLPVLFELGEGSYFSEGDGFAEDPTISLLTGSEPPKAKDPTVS
Hepatocyte nuclear factor 6 (Homo sapiens), sequence (Q9UBC0 whole entry, looked up, the tested form may be a part): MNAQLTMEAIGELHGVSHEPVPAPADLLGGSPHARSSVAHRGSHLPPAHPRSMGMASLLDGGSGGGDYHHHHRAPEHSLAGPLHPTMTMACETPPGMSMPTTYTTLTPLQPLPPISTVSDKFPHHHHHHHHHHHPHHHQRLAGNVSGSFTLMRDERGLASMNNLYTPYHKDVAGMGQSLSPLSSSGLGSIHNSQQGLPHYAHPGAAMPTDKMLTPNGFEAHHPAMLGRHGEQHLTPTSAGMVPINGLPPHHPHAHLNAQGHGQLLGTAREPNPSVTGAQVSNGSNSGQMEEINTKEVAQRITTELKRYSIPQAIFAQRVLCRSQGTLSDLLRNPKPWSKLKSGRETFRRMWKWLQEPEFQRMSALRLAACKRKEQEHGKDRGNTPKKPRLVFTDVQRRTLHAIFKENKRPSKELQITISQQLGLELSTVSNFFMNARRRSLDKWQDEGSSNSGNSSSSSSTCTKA
Transcriptional activator Myb (Homo sapiens), sequence (P10242 whole entry, looked up): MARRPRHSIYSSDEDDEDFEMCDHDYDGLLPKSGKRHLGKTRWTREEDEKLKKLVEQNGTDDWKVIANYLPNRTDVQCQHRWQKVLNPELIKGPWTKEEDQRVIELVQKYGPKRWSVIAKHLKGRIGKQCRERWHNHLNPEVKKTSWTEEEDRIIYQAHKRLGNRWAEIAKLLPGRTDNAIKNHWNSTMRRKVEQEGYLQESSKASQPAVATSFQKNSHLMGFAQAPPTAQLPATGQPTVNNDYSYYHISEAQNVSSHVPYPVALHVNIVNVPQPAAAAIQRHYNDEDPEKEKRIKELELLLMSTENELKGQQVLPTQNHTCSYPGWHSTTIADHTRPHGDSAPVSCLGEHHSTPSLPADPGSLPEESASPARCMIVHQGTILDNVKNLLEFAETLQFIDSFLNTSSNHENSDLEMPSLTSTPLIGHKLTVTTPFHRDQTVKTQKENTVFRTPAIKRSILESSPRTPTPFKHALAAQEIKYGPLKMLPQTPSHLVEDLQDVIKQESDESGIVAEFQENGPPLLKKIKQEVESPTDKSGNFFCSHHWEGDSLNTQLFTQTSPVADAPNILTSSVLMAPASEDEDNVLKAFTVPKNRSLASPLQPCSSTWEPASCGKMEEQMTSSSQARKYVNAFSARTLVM

Nc1nnc(-c2ccc([N+](=O)[O-])o2)o1
active: [14] 20.8 µM | [17] 159 µM
not listed: [18] | [19] | [20]
inactive: all other assays above

Cc1cccnc1
active: [7] 100 µM | [11] 164 µM
not listed: [2] | [4] | [8] | [16] | [17]
inactive: all other assays above

NC(N)=Nc1nc(CSCCC(N)=NS(N)(=O)=O)cs1
not listed: [3] | [5] | [18]
inactive: all other assays above

CN1CCCC1
active: [14] 26.2 µM
not listed: [3] | [4] | [18]
inactive: all other assays above

[O-][n+]1ccc(Cl)cc1
not listed: [18]
inactive: all other assays above

O=C(O)c1cc(Cl)cc(Cl)c1O
not listed: [3] | [4] | [10]
inactive: all other assays above

CCC(C)=NO
not listed: [17] | [18] | [19] | [20]
inactive: all other assays above

CC1=C(CC(=O)O)c2cc(F)ccc2/C1=C\c1ccc(S(C)=O)cc1 (configuration not stated)
active: [7] 180 µM | [14] 23 µM | [20] 26.5 µM
not listed: [3] | [5] | [9] | [17]
inactive: all other assays above

CCC(C)C1N=C(C)C(C)S1 (configuration not stated)
active: [20] 4.45 µM
not listed: [2] | [8] | [9] | [18]
inactive: all other assays above

CC[N+](CC)(CC(=O)Nc1c(C)cccc1C)Cc1ccccc1 (tested in a mixture with another compound)
not listed: [2] | [4] | [7] | [8] | [9] | [16]
inactive: all other assays above

COc1cccc(OC)c1C(=O)O
not listed: [2] | [20]
inactive: all other assays above

CC(C)CC(=O)CC(C)C
not listed: [2] | [4] | [9] | [18] | [19]
inactive: all other assays above
